Assay results published in PubChem BioAssay AID1159580 (chemical genetic matrix, 2015).
Hit rate of the full screen: of about 5,500 compounds, about 2,000 (36%) were called active. Another 18% or so got no clear call; they are omitted. Cut-off read from the data, not from the text of the source: active = normalized growth mostly below about 0.91 (no sharp cut-off); inconclusive = no clear call, values can overlap the other calls; inactive = mostly above about 0.92. Some of the results follow.

Test: chemical genetic growth profiling, strain panel (AID 1159580);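 note: tested at 20 µM; growth read once vehicle control cultures reached saturation at 30 °C; 1 = growth at the plate median or of vehicle wells; lower values mean less growth of the strain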
Details: growth OD
[1] = S. cerevisiae deletion strains, locus YHR030C, strain SLT2, active compounds read low
[2] = S. cerevisiae deletion strains, locus YJL095W, strain BCK1, active compounds read low

Measured: normalized growth

C=Cc1c(C)c2cc3nc(c4c5[nH]c(cc6nc(cc1[nH]2)C(C)=C6CC)c(C)c5C(=O)[C@@H]4C(=O)OC)[C@@H](CCC(=O)OC/C=C(\C)CCCC(C)CCCC(C)CCCC(C)C)[C@@H]3C (some centres undefined)
inactive: [1] 0.987 | S. cerevisiae deletion strains, locus YHR079C, strain IRE1, active compounds read low 0.972 | [2] 0.978 | S. cerevisiae deletion strains, locus YJR066W, strain TOR1, active compounds read low 0.934 | S. cerevisiae deletion strains, locus YLR113W, strain HOG1, active compounds read low 0.957 | S. cerevisiae deletion strains, locus YNL183C, strain NPR1, active compounds read low 0.935 | S. cerevisiae deletion strains, locus YOR231W, strain MKK1, active compounds read low 0.954 | S. cerevisiae deletion strains, locus YPL256C, strain CLN2, active compounds read low 0.965

CCC(C)C(=O)O[C@H]1[C@H](O)C2C(CN3CC(C)CCC3[C@@]2(C)O)C2C[C@]34O[C@]5(O)C(OC(=O)C(C)(O)C(C)O)CC[C@@]3(C)C5C(OC(C)=O)[C@@H](OC(C)=O)C4[C@@]21O (some centres undefined)
inactive: S. cerevisiae deletion strains, locus YAL013W, strain DEP1, active compounds read low 1.01 | S. cerevisiae deletion strains, locus YBR021W, strain FUR4, active compounds read low 0.996 | S. cerevisiae deletion strains, locus YBR229C, strain ROT2, active compounds read low 1 | S. cerevisiae deletion strains, locus YCL029C, strain bik1, active compounds read low 1 | S. cerevisiae deletion strains, locus YDL035C, strain GPR1, active compounds read low 1.02 | S. cerevisiae deletion strains, locus YDL074C, strain BRE1, active compounds read low 1.01 | S. cerevisiae deletion strains, locus YDL101C, strain DUN1, active compounds read low 1.01 | S. cerevisiae deletion strains, locus YDL134C, strain PPH21, active compounds read low 1.01 | S. cerevisiae deletion strains, locus YDL185W, strain tfp1, active compounds read low 0.999 | S. cerevisiae deletion strains, locus YDL192W, strain arf1, active compounds read low 1 | S. cerevisiae deletion strains, locus YDR101C, strain arx1, active compounds read low 0.986 | S. cerevisiae deletion strains, locus YDR150W, strain NUM1, active compounds read low 1.01 | S. cerevisiae deletion strains, locus YDR162C, strain NBP2, active compounds read low 1.01 | S. cerevisiae deletion strains, locus YDR318W, strain mcm21, active compounds read low 0.998 | S. cerevisiae deletion strains, locus YDR388W, active compounds read low 1 | S. cerevisiae deletion strains, locus YDR502C, strain sam2, active compounds read low 0.996 | S. cerevisiae deletion strains, locus YEL061C, strain CIN8, active compounds read low 1.01 | S. cerevisiae deletion strains, locus YER110C, active compounds read low 0.994 | S. cerevisiae deletion strains, locus YER155C, strain BEM2, active compounds read low 1 | S. cerevisiae deletion strains, locus YER167W, strain BCK2, active compounds read low 1.07 | S. cerevisiae deletion strains, locus YGL078C, strain dbp3, active compounds read low 1 | S. cerevisiae deletion strains, locus YGL086W, strain mad1, active compounds read low 1 | S. cerevisiae deletion strains, locus YGL248W, strain PDE1, active compounds read low 1.01 | S. cerevisiae deletion strains, locus YGR078C, strain PAC10, active compounds read low 1.01 | S. cerevisiae deletion strains, locus YGR135W, strain pre9, active compounds read low 0.997 | S. cerevisiae deletion strains, locus YGR229C, strain SMI1, active compounds read low 1.03 | S. cerevisiae deletion strains, locus YGR252W, strain gcn5, active compounds read low 1.01 | [1] 1 | S. cerevisiae deletion strains, locus YHR079C, strain IRE1 (second series), active compounds read low 0.998 | S. cerevisiae deletion strains, locus YHR094C, strain hxt1, active compounds read low 1 | S. cerevisiae deletion strains, locus YHR129C, strain ARP1, active compounds read low 1 | S. cerevisiae deletion strains, locus YHR200W, strain rpn10, active compounds read low 1 | S. cerevisiae deletion strains, locus YIL066C, strain RNR3, active compounds read low 1.01 | S. cerevisiae deletion strains, locus YIL073C, strain SPO22, active compounds read low 1.02 | S. cerevisiae deletion strains, locus YIL125W, strain kgd1, active compounds read low 1.01 | S. cerevisiae deletion strains, locus YIR030C, strain dcg1, active compounds read low 0.991 | [2] 0.994 | S. cerevisiae deletion strains, locus YJL134W, strain LCB3, active compounds read low 1.01 | S. cerevisiae deletion strains, locus YJL168C, strain set2, active compounds read low 1 | S. cerevisiae deletion strains, locus YJL187C, strain SWE1 (second series), active compounds read low 1.01 | S. cerevisiae deletion strains, locus YJR043C, strain POL32, active compounds read low 0.984 | S. cerevisiae deletion strains, locus YJR075W, strain HOC1, active compounds read low 1.01 | S. cerevisiae deletion strains, locus YKL009W, strain mrt4, active compounds read low 1 | S. cerevisiae deletion strains, locus YKL068W, active compounds read low 1.01 | S. cerevisiae deletion strains, locus YKL085W, strain MDH1 (second series), active compounds read low 1 | S. cerevisiae deletion strains, locus YKL085W, strain MDH1, active compounds read low 1 | S. cerevisiae deletion strains, locus YKL190W, strain CNB1, active compounds read low 1.01 | S. cerevisiae deletion strains, locus YKR001C, strain vps1, active compounds read low 0.98 | S. cerevisiae deletion strains, locus YLR039C, strain RIC1, active compounds read low 1 | S. cerevisiae deletion strains, locus YLR058C, strain SHM2, active compounds read low 1.01 | S. cerevisiae deletion strains, locus YLR102C, strain apc9, active compounds read low 1 | S. cerevisiae deletion strains, locus YLR262C, strain YPT6, active compounds read low 0.996 | S. cerevisiae deletion strains, locus YLR268W, strain sec22, active compounds read low 0.981 | S. cerevisiae deletion strains, locus YLR330W, strain CHS5, active compounds read low 1.02 | S. cerevisiae deletion strains, locus YLR342W, strain FKS1 (second series), active compounds read low 1 | S. cerevisiae deletion strains, locus YLR371W, strain rom2, active compounds read low 1 | S. cerevisiae deletion strains, locus YLR418C, strain cdc73, active compounds read low 1 | S. cerevisiae deletion strains, locus YML016C, strain PPZ1, active compounds read low 1 | S. cerevisiae deletion strains, locus YML032C, strain rad52, active compounds read low 0.991 | S. cerevisiae deletion strains, locus YML124C, strain tub3, active compounds read low 0.996 | S. cerevisiae deletion strains, locus YMR078C, strain ctf18, active compounds read low 1.01 | S. cerevisiae deletion strains, locus YMR223W, strain ubp8, active compounds read low 0.999 | S. cerevisiae deletion strains, locus YMR263W, strain SAP30, active compounds read low 1 | S. cerevisiae deletion strains, locus YMR307W, strain GAS1, active compounds read low 0.987 | S. cerevisiae deletion strains, locus YNL067W, strain RPL9B, active compounds read low 1 | S. cerevisiae deletion strains, locus YNL128W, strain TEP1, active compounds read low 1.02 | S. cerevisiae deletion strains, locus YNL153C, strain GIM3, active compounds read low 0.996 | S. cerevisiae deletion strains, locus YNL233W, strain BNI4, active compounds read low 1.01 | S. cerevisiae deletion strains, locus YNL250W, strain rad50, active compounds read low 0.99 | S. cerevisiae deletion strains, locus YNL271C, strain bni1, active compounds read low 0.992 | S. cerevisiae deletion strains, locus YNL298W, strain CLA4, active compounds read low 0.986 | S. cerevisiae deletion strains, locus YNL307C, strain MCK1, active compounds read low 1.01 | S. cerevisiae deletion strains, locus YNL322C, strain KRE1, active compounds read low 1.01 | S. cerevisiae deletion strains, locus YNR052C, strain pop2, active compounds read low 1 | S. cerevisiae deletion strains, locus YOL006C, strain TOP1, active compounds read low 1.02 | S. cerevisiae deletion strains, locus YOL012C, strain htz1 0.933 | S. cerevisiae deletion strains, locus YOL147C, strain pex11, active compounds read low 0.996 | S. cerevisiae deletion strains, locus YOR061W, strain CKA2, active compounds read low 1.01 | S. cerevisiae deletion strains, locus YOR069W, strain VPS5, active compounds read low 1.01 | S. cerevisiae deletion strains, locus YOR136W, strain idh2, active compounds read low 1 | S. cerevisiae deletion strains, locus YOR144C, strain elg1, active compounds read low 0.996 | S. cerevisiae deletion strains, locus YOR184W, strain ser1, active compounds read low 1.02 | S. cerevisiae deletion strains, locus YOR316C, strain cot1, active compounds read low 1 | S. cerevisiae deletion strains, locus YPL055C, strain LGE1, active compounds read low 1.03 | S. cerevisiae deletion strains, locus YPL241C, strain CIN2, active compounds read low 1.01 | S. cerevisiae deletion strains, locus YPR119W, strain clb2, active compounds read low 1 | S. cerevisiae deletion strains, locus YPR141C, strain kar3, active compounds read low 0.996 | S. cerevisiae deletion strains, locus YPR163C, strain tif3, active compounds read low 0.996 | S. cerevisiae deletion strains, locus YPR167C, strain met16, active compounds read low 1.01 | S. cerevisiae deletion strains, strain wtn01, active compounds read low 0.997 | S. cerevisiae strains, strain wild type, active compounds read low 1.01
